Results with a measured potency or affinity are listed apart. Records with an inconclusive call do not appear. The source made the active and inactive calls. Unless noted, no rule for the calls is given here.
What was measured:
[1] = RMG-1 ovarian cancer cell viability loss – cherry-pick, dose response (AID 687029;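 active = signal drop whose fitted half-maximal concentration is at most twice the top valid dose, in every test run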;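 also: cells exposed to compound for 96 hours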)
[2] = CMV-driven luciferase expression suppression in HEK293 – cell-based, luminescence, dry powder, counter-screen for Pax8 inhibitor project, dose response (AID 743020;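 active = signal-lowering compounds whose fitted half-maximal concentration is at or below twice the top tested dose in every run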;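 also: HEK293 cells stably expressing the CMV luciferase reporter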)
[3] = general cell-killing toxicity readout – plate reader, dry powder samples, cytotoxicity control for PAX8 inhibitor project, dose response (AID 743021)
[4] = IGROV1 cell killing – plate reader, dry powder samples, PAX8 inhibitor project, dose response (AID 743043);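 also: more negative means fewer viable cells or more cytotoxicity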
[5] = OVCAR-3 cell viability loss – plate reader, dry powder samples, PAX8 inhibitor project, dose response (AID 743044); conditions: max activity: at 35 µM, stronger effect = lower value unless noted
[6] = toxicity toward immortalized ovarian surface epithelium – cell-based, plate reader, dry powder samples, cytotoxicity control for PAX8 inhibitor project, dose response (AID 743045);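 also: 0% = neutral control median and -100% = positive control median; more negative values mean more cell killing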
[7] = A2780 cell killing – plate reader, dry powder samples, cytotoxicity control, dose response (AID 743046);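 also: 0% = neutral control wells and -100% = cytotoxic reference compound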
[8] = OVCAR8 cell viability loss – plate reader, dry powder samples, PAX8 project, dose response (AID 743197)

Measured: max activity

C=C1C(=O)[C@]23C[C@H]1CC[C@H]2[C@]1(C)[C@@H](OC(C)=O)CC[C@@](C)(C(=O)O)[C@H]1C[C@@H]3O
inactive: [1] | [2] | [3]

C=C1C(=O)[C@@]23[C@H](O)C[C@@H]4C(C)(C)CC[C@H](O)[C@]4(C)[C@@H]2C[C@H](O)[C@@H]1[C@H]3O
inactive: [1] | [2] | [3]

Cn1nnnc1Sc1ncnc2scc(-c3ccc[nH]3)c12
inactive: [1] | [2] | [3]

O=S(=O)(Nc1cccc(-c2cn3cccnc3n2)c1)c1ccc(Cl)cc1
inactive: [1] | [2] | [3]

CSc1nc(-c2ccccc2)nc(C(Cl)Cl)n1
inactive: [1] | [2] | [3]

Cc1ccc(S(=O)(=O)N(C)C[C@H]2Oc3c(NC(=O)Nc4cccc5ccccc45)cccc3C(=O)N([C@@H](C)CO)C[C@@H]2C)cc1
inactive: [1] | [2] | [3]

C[n+]1c2n(c3ccccc31)N=C(c1cc(C(C)(C)C)c(O)c(C(C)(C)C)c1)CS2
inactive: [1] | [2] | [3]

CCN(CC)S(=O)(=O)c1cc(OC)ccc1N=Nc1ccc(O)c2ncccc12
inactive: [1] | [2] | [3]

CC(/C=C1\SC(=O)N(CC(=O)Nc2ccc(O)cc2)C1=O)=C\c1ccccc1
inactive: [1] | [2] | [3]

O=C1[C@@H]2Cc3c([nH]c4ccccc34)C(c3cccc(Br)c3)N2C(=O)CN1C1CCN(Cc2ccccc2)CC1 (some centres not stated)
inactive: [1] | [2] | [3]

Cc1cc(C)c(C(=O)/C=C/c2cccc3ccccc23)c(=O)[nH]1
inactive: [1] | [2] | [3]

COc1cc(C2C3=C(COC3=O)OC(C)(C)Oc3cc4c(cc32)OCO4)cc(OC)c1OC (configuration not stated)
inactive: [1] | [2] | [3]

CCCCCCN(C(=O)CCCN1C(=O)NC(c2ccc(-c3ccccc3)cc2)C(C(=O)OCc2ccccc2)=C1C)C(C)C(=O)NCCCC (configuration not stated)
inactive: [1] | [2] | [3]

COC(=O)[C@@]12C[C@@H](CC(=O)N3CCN(C(=O)c4ccco4)CC3)C(=O)N(Cc3ccccc3)C1=CCC(C)(C)C2
inactive: [1] | [2] | [3]

CC1=CC(=O)C(C(C)C)=C/C1=N/OS(=O)(=O)c1ccccc1
inactive: [1] | [2] | [3]

CCCCn1c(=O)[nH]c(=O)c2c1nc(Cn1ncc(Cl)c(Cl)c1=O)n2CCC
inactive: [1] | [2] | [3]

CN(N=Nc1nc[nH]c1C(N)=O)C1CCCCC1
inactive: [1] | [2] | [3]

O=[N+]([O-])c1cc2c(ccc3occc32)o1
inactive: [1] | [2] | [3]

CCCCn1c(N)c(N(CCC(C)C)C(=O)COC(=O)c2ccc([N+](=O)[O-])s2)c(=O)[nH]c1=O
inactive: [1] | [2] | [3]

COc1cccc(-c2nc(CS(=O)(=O)CC(=O)NCCCN3CC(C)CC(C)C3)c(C)o2)c1 (configuration not stated)
inactive: [1] | [2] | [3]

CN=c1scc(-c2cccs2)n1/N=C/c1ccccc1O
inactive: [1] | [2] | [3]

CC(=O)c1sc(NC(=O)CCS(=O)(=O)c2ccc(Cl)cc2)nc1C
inactive: [1] | [2] | [3]

CCCOc1ccc2[nH]c(C(=O)N/N=C/c3cc(OC)c(OC)c(OC)c3)cc2c1
inactive: [1] | [2] | [3]

Cc1cc(C)n(-c2nc(NCCN(C)C)c3c4c(sc3n2)CCCC4)n1
inactive: [1] | [2] | [3]

N#Cc1ccc(-c2ccc([C@@H]3[C@@H]4CN(S(=O)(=O)c5ccc(-c6ccccc6)cc5)C[C@H]3N4)cc2)cc1
inactive: [1] | [2] | [3]

N#Cc1nc(NCC(F)F)nc(Nc2cc(F)cc(F)c2)n1
inactive: [1] | [2] | [3]

Cc1ccc(CCc2nnc(SCC(=O)Nc3cccc(Cl)c3)n2-c2ccccc2)o1
inactive: [1] | [2] | [3]

C[C@H](NC(=O)c1ccco1)C(=O)Nc1cccc([N+](=O)[O-])c1
inactive: [1] | [2] | [3]

BrC(=C\c1ccccc1)/C=N/n1cnnc1
inactive: [1] | [2] | [3]

CCC(=O)N1CCN(c2ccc(NC(=O)c3ccc([N+](=O)[O-])o3)cc2)CC1
inactive: [1] | [2] | [3]

S=C1SCN(Cc2cccnc2)CN1Cc1cccnc1
inactive: [1] | [2] | [3]

COC1C(CO)OC(n2c3c(Cl)cccc3c3c4c(c5c6cccc(Cl)c6[nH]c5c32)C(=O)NC4=O)C(O)C1O (configuration not stated)
inactive: [1] | [2] | [3]

COC(=O)[C@]12CCCCC=C1N(Cc1cccc3ccccc13)C(=O)[C@H](CC(=O)N1CCN(C(=O)c3ccco3)CC1)C2
inactive: [1] | [2] | [3]

CNc1ccc(Br)cc(C(=O)/C=C/c2cc(OC)ccc2OC)c1=O
inactive: [1] | [2] | [3]

CCCCCCCn1c2c(c(=N)c3c1CCC3)CCCC2
inactive: [1] | [2] | [3]

O=C(Nc1ccccc1)Nc1cc(OCC(F)(F)F)cc(OCC(F)(F)F)c1
inactive: [1] | [2] | [3]

COc1cc2c(c(OC)c1OC)-c1ccc(OC)c(=O)cc1C(NC(C)=O)CC2 (configuration not stated)
inactive: [1] | [2] | [3]

O=c1cc(C(Cl)(Cl)Cl)oc2c1ccc1ccccc12
inactive: [1] | [2] | [3]

Oc1ccc(C[C@H]2CN([C@@H](Cc3ccc(O)cc3)CN3CCC[C@@H]3CN3C(=S)NC[C@@H]3Cc3ccccc3)C(=S)N2CC2CCCCCC2)cc1
inactive: [1] | [2] | [3]

Cn1nnnc1Sc1ncnc2scc(-c3ccc([N+](=O)[O-])cc3)c12
inactive: [1] | [2] | [3]

CCCCCc1c(-c2ccccc2OC)ncn1CCc1ccccc1OC
inactive: [1] | [2] | [3]

CC[C@]1(O)C[C@@H]2CN(CCc3c([nH]c4ccccc34)[C@@](C(=O)OC)(c3cc4c(cc3OC)N(C)[C@H]3[C@@](O)(C(=O)OC)[C@H](OC(C)=O)[C@]5(CC)C=CCN6CC[C@]43[C@@H]65)C2)C1
inactive: [1] | [2] | [3]

O=C(CCc1ccc(S(=O)(=O)NCc2ccccc2)cc1)NCc1cccnc1
inactive: [1] | [2] | [3]

COc1ccc([N+](=O)[O-])c(S(=O)(=O)c2ccccc2)n1
inactive: [1] | [2] | [3]

C=C1CC(COc2ccc3c(C)c(Cl)c(=O)oc3c2)(c2ccccc2)OC1=O (configuration not stated)
inactive: [1] | [2] | [3]

O=C(N/N=C/c1c[nH]c2ccccc12)c1[nH]c2ccc(Br)cc2c1-c1ccccc1
inactive: [1] | [2] | [3]

O=S(=O)(Nc1cc(Sc2ncn[nH]2)c(O)c2ccccc12)c1ccccc1
inactive: [1] | [2] | [3]

Cn1nnnc1Sc1ncnc2scc(-c3ccccc3Cl)c12
inactive: [1] | [2] | [3]

CCOc1ccc(C(=O)C(CN2CCOCC2)c2ccccc2)cc1 (configuration not stated)
inactive: [1] | [2] | [3]

CCOc1ccc2c(c1)C(C)=CC(C)(C)N2S(=O)(=O)c1ccc(NC(C)=O)cc1
inactive: [1] | [2] | [3]

Cc1ccc(NC(=O)/C=C/c2ccc([N+](=O)[O-])s2)c(C)c1
inactive: [1] | [2] | [3]

Oc1ccc(C[C@H]2CNC(=S)N2CC2CCCN2C[C@H](Cc2ccc(O)cc2)N2C[C@H](Cc3ccc(O)cc3)N(CC3CCCCC3)C2=S)cc1 (some centres not stated)
inactive: [1] | [2] | [3]

COc1ccc(/C=C2\CN(Cc3ccccc3)C/C(=C\c3ccc(OC)c(O)c3)C2=O)cc1O
inactive: [1] | [2] | [3]

COCCN(CC(=O)NC1CCCCC1)C(=O)/C=C/C(=O)c1ccc(OC)cc1O
inactive: [1] | [2] | [3]

Cn1c(=O)c([N+](=O)[O-])c(Cl)c2ccccc21
inactive: [1] | [2] | [3]

CC(C)=CCNc1ncnc2c1c(C#N)cn2C1OC(CO)C(O)C1O (configuration not stated)
inactive: [1] | [2] | [3]

COc1cc(C(=O)NCC(c2cccs2)N2CCOCC2)ccc1OCc1ccc(Cl)cc1 (configuration not stated)
inactive: [1] | [2] | [3]

COc1cccc(-c2cnc3c(NC=O)cc(-c4ccc(OC)cc4OC)cn23)c1
inactive: [1] | [2] | [3]

CC(C)C(=O)N1CCN(c2ccc(NC(=O)c3ccc([N+](=O)[O-])o3)cc2Cl)CC1
inactive: [1] | [2] | [3]

CSc1ccc(COC(=O)c2cc([N+](=O)[O-])ccc2N2CCOCC2)cc1
inactive: [1] | [2] | [3]

CCN(CC)c1ccc2c(cc1=O)[C@@H](NC)CCc1cc(OC)c(OC)c(OC)c1-2
inactive: [1] | [2] | [3]

O=C(Nc1ccc(Cl)cc1)/C(=C/c1cccc(O)c1)c1nc2ccccc2s1
inactive: [1] | [2] | [3]

COc1cccc2c1C(=O)c1c(O)c3c(c(O)c1C2=O)C[C@](O)(C(C)=O)C[C@H]3O[C@@H]1C[C@@H](N)[C@@H](O)[C@@H](C)O1
inactive: [1] | [2] | [3]

CNC(=O)c1cc(Oc2ccc(NC(=O)Nc3ccc(Cl)c(C(F)(F)F)c3)cc2)ccn1
inactive: [1] | [2] | [3]

COc1ccc(S(=O)(=O)Nc2ccc3c(c2)C(=O)N([C@H](C)CO)C[C@H](C)[C@@H](CN(C)Cc2ccc(C(F)(F)F)cc2)OCCCC[C@H](C)O3)cc1
inactive: [1] | [2] | [3] | [4] | [5] -20.9% [at 0.5 µM, stronger effect = lower value] | [6] | [7] | [8]

C[C@H](CO)N1C[C@H](C)[C@@H](CN(C)Cc2ccc(Cl)c(Cl)c2)Oc2ccc(NC(=O)Nc3ccc(F)cc3)cc2CC1=O
inactive: [1] | [2] | [3] | [4] | [5] -44% | [6]

C[C@@H]1CCCCO[C@@H](CN(C)Cc2ccc(C(F)(F)F)cc2)[C@H](C)CN([C@H](C)CO)C(=O)c2cc(NS(=O)(=O)c3cccs3)ccc2O1
inactive: [1] | [2] | [3] | [4] | [5] -15.8% | [6] | [7] | [8]

O[C@@H]1[C@@H](O)C=C2CCN3Cc4cc5c(cc4[C@H]1C23)OCO5 (some centres not stated)
inactive: [1] | [2] | [3]

From PubChem BioAssay
